# Data as given in the supplement of paper PMC8728848.
# Shown is part of a subset that was picked to be rich in the strongest signals.
# Tests used:
# Experiment in all cases: glycan array binding signal (z-score within array); higher = stronger binding
# Settings in all cases: glycan notation: IUPAC condensed, linker removed; mutation: E41A
# [1] = biological target: Fuc(a1-2)Gal(b1-3)GalNAc(a1-3)[Fuc(a1-2)]Gal(b1-4)GlcNAc
# Summary of the method: (§1)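 The Consortium for Functional Glycomics database supplied 3228 glycan arrays, of which those lacking an available protein sequence were dropped. The binding signal, a within-array Z-score, was averaged across arrays of the same protein sequence and across linkers. Negative scores can be read as non-binding.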
# [2] = biological target: Fuc(a1-2)Gal(b1-4)GlcNAc(b1-2)Man
# Summary of the method: as §1
# [3] = biological target: Fuc(a1-2)Gal(b1-4)GlcNAc(b1-3)GalNAc
# Summary of the method: as §1
# [4] = biological target: Fuc(a1-2)[Gal(a1-3)]Gal(b1-4)[Fuc(a1-3)]Glc
# Summary of the method: as §1
# [5] = biological target: Fuc(a1-2)[GalNAc(a1-3)]Gal(b1-3)GlcNAc
# Summary of the method: as §1
# [6] = biological target: Fuc(a1-2)[GalNAc(a1-3)]Gal(b1-4)GlcNAc(b1-2)Man(a1-3)[Fuc(a1-2)[GalNAc(a1-3)]Gal(b1-4)GlcNAc(b1-2)Man(a1-6)]Man(b1-4)GlcNAc(b1-4)[Fuc(a1-6)]GlcNAc
# Summary of the method: as §1
# [7] = biological target: Fuc(a1-2)[GalNAc(a1-3)]Gal(b1-4)GlcNAc(b1-3)Gal(b1-4)GlcNAc(b1-3)Gal(b1-4)GlcNAc
# Summary of the method: as §1
# [8] = biological target: Fuc(a1-2)[GalNAc(a1-4)]Gal(b1-4)GlcNAc
# Summary of the method: as §1
# [9] = biological target: Fuc(a1-3)[Gal(b1-4)]GlcNAc
# Summary of the method: as §1
# [10] = biological target: Fuc(a1-3)[Gal3S(b1-4)]Glc
# Summary of the method: as §1
# Gal(a1-2)Gal = biological target: Gal(a1-2)Gal
# Summary of the method: as §1
# Gal(a1-3)Gal(b1-3)GlcNAc = biological target: Gal(a1-3)Gal(b1-3)GlcNAc
# Summary of the method: as §1
# [11] = biological target: Gal(a1-3)Gal(b1-3)[Fuc(a1-4)]GlcNAc(b1-2)Man(a1-3)[Gal(a1-3)Gal(b1-3)[Fuc(a1-4)]GlcNAc(b1-2)Man(a1-6)]Man(b1-4)GlcNAc(b1-4)GlcNAc
# Summary of the method: as §1
# [12] = biological target: Gal(a1-3)Gal(b1-4)[Fuc(a1-3)]GlcNAc
# Summary of the method: as §1
# [13] = biological target: Gal(a1-4)Gal(b1-4)GlcNAc(b1-2)Man(a1-3)[Gal(a1-4)Gal(b1-4)GlcNAc(b1-2)Man(a1-6)]Man(b1-4)GlcNAc(b1-4)GlcNAc
# Summary of the method: as §1
# [14] = biological target: Gal(b1-3)GalNAc(b1-3)Gal(a1-4)Gal(b1-4)Glc
# Summary of the method: as §1
# [15] = biological target: Gal(b1-3)GalNAc(b1-4)Gal(b1-4)Glc
# Summary of the method: as §1
# [16] = biological target: Gal(b1-3)GlcNAc(b1-2)Man(a1-3)[Gal(b1-3)GlcNAc(b1-2)Man(a1-6)]Man(b1-4)GlcNAc(b1-4)GlcNAc
# Summary of the method: as §1
# [17] = biological target: Gal(b1-3)GlcNAc(b1-6)Gal(b1-4)GlcNAc
# Summary of the method: as §1
# [18] = biological target: Gal(b1-4)GlcNAc(b1-2)Man(a1-3)[Gal(b1-4)GlcNAc(b1-2)Man(a1-6)]Man(b1-4)GlcNAc(b1-4)GlcNAc
# Summary of the method: as §1
# [19] = biological target: Gal(b1-4)GlcNAc(b1-2)Man(a1-3)[GlcNAc(b1-4)][Gal(b1-4)GlcNAc(b1-2)Man(a1-6)]Man(b1-4)GlcNAc(b1-4)GlcNAc
# Summary of the method: as §1
# [20] = biological target: Gal(b1-4)GlcNAc(b1-3)Gal(b1-4)GlcNAc(b1-2)[Gal(b1-4)GlcNAc(b1-3)Gal(b1-4)GlcNAc(b1-6)]Man(a1-6)[Gal(b1-4)GlcNAc(b1-3)Gal(b1-4)GlcNAc(b1-2)Man(a1-3)]Man(b1-4)GlcNAc(b1-4)GlcNAc
# Summary of the method: as §1
# GalNAc(a1-3)Gal = biological target: GalNAc(a1-3)Gal
# Summary of the method: as §1
# GalNAc(a1-3)GalNAc = biological target: GalNAc(a1-3)GalNAc
# Summary of the method: as §1
# [21] = biological target: GlcNAc(a1-4)Gal(b1-4)GlcNAc
# Summary of the method: as §1
# [22] = biological target: GlcNAc(b1-2)[GlcNAc(b1-4)]Man(a1-3)[GlcNAc(b1-4)][GlcNAc(b1-2)Man(a1-6)]Man(b1-4)GlcNAc(b1-4)GlcNAc
# Summary of the method: as §1
# [23] = biological target: GlcNAc(b1-3)Gal(b1-4)GlcNAc(b1-2)[GlcNAc(b1-3)Gal(b1-4)GlcNAc(b1-6)]Man(a1-6)[GlcNAc(b1-3)Gal(b1-4)GlcNAc(b1-2)Man(a1-3)]Man(b1-4)GlcNAc(b1-4)GlcNAc
# Summary of the method: as §1
# [24] = biological target: GlcNAc(b1-3)Gal(b1-4)GlcNAc(b1-3)Gal(b1-4)GlcNAc(b1-3)Gal(b1-4)GlcNAc(b1-3)Gal(b1-4)GlcNAc(b1-2)Man(a1-3)[GlcNAc(b1-3)Gal(b1-4)GlcNAc(b1-3)Gal(b1-4)GlcNAc(b1-3)Gal(b1-4)GlcNAc(b1-3)Gal(b1-4)GlcNAc(b1-2)Man(a1-6)]Man(b1-4)GlcNAc(b1-4)GlcNAc
# Summary of the method: as §1
# [25] = biological target: GlcNAc(b1-3)Gal(b1-4)GlcNAc(b1-3)Gal(b1-4)GlcNAc(b1-3)GalNAc
# Summary of the method: as §1
# Kdn(a2-3)Gal(b1-4)Glc = biological target: Kdn(a2-3)Gal(b1-4)Glc
# Summary of the method: as §1
binder,measurement,setting,value
CVN-E41G (protein) MHHHHHHENLYFQSGNFSQACYNSAIQGSVLTSTCIRTNGGYNTSSIDLNSVIANVDGSLKWQGSNFIETCRNTQLAGSSELAAECKTRAQQFVSTKINLDDHIAAIDGTLKYE,glycan array binding signal (z-score),[1],-0.16
same,glycan array binding signal (z-score),[2],-0.09
same,glycan array binding signal (z-score),[3],-0.19
same,glycan array binding signal (z-score),[4],-0.145
same,glycan array binding signal (z-score),[5],-0.168
same,glycan array binding signal (z-score),[6],1.61
same,glycan array binding signal (z-score),[7],-0.123
same,glycan array binding signal (z-score),[8],-0.221
same,glycan array binding signal (z-score),[9],-0.194
same,glycan array binding signal (z-score),[10],-0.171
same,glycan array binding signal (z-score),Gal(a1-2)Gal,-0.221
same,glycan array binding signal (z-score),Gal(a1-3)Gal(b1-3)GlcNAc,-0.192
same,glycan array binding signal (z-score),[11],1.41
same,glycan array binding signal (z-score),[12],-0.243
same,glycan array binding signal (z-score),[13],0.1
same,glycan array binding signal (z-score),[14],-0.198
same,glycan array binding signal (z-score),[15],-0.211
same,glycan array binding signal (z-score),[16],0.128
same,glycan array binding signal (z-score),[17],-0.121
same,glycan array binding signal (z-score),[18],-0.227
same,glycan array binding signal (z-score),[19],-0.238
same,glycan array binding signal (z-score),[20],0.189
same,glycan array binding signal (z-score),GalNAc(a1-3)Gal,-0.219
same,glycan array binding signal (z-score),GalNAc(a1-3)GalNAc,-0.252
same,glycan array binding signal (z-score),[21],-0.214
same,glycan array binding signal (z-score),[22],-0.211
same,glycan array binding signal (z-score),[23],-0.064
same,glycan array binding signal (z-score),[24],-0.204
same,glycan array binding signal (z-score),[25],-0.168
same,glycan array binding signal (z-score),Kdn(a2-3)Gal(b1-4)Glc,-0.177
